In PubChem BioAssay AID588489 (Sanford-Burnham Center for Chemical Genomics, 2011):
In all, about 360,000 compounds went through this assay and about 1,300 (0.36%) were called active. No stated cut-off is given here; in the data, active means inhibition above about 35% (passing the limit was not always enough); inactive means the rest. Only a selection was taken, and actives are over-represented in it overall.

Biological target: Polyadenylate-binding protein 1 (Homo sapiens) (UniProt P11940)
Assay: inhibitors of PABP1 MLLE–PAM2 peptide binding, primary screen, biochemical, fluorescence polarization, FITC-PAM2, GST-MLLE (AID 588489);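 further: plate controls were DMSO wells with GST-MLLE for no effect and wells lacking GST-MLLE protein for full effect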
Conditions: at 20 µM, hits give high values

Sequence of Polyadenylate-binding protein 1 (Homo sapiens) (P11940 whole entry, looked up): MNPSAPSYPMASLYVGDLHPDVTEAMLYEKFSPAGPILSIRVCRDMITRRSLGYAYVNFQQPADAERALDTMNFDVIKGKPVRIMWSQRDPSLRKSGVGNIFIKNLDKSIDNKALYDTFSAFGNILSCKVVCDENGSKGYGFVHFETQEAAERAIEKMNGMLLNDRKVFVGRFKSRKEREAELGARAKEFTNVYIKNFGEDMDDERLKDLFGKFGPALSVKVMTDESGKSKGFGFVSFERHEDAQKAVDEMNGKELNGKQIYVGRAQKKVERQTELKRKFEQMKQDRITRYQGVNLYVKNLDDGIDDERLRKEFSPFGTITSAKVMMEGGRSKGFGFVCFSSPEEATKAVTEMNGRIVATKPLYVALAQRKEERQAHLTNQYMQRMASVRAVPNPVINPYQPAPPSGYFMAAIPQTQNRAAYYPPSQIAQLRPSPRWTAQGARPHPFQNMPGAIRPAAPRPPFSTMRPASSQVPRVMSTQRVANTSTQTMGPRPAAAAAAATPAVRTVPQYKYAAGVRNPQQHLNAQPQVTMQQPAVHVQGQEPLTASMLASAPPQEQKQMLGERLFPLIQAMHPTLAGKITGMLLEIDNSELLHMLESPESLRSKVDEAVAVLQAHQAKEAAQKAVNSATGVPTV

inhibition, active:
COc1cccc(NC(=O)CN(C)C(=O)CSC(=S)N2CCCC2)c1 40.8%
CC(=O)Nc1ccc(SCC(=O)Nc2ccccc2Oc2ccccc2)cc1 38.1%
COCCOC(=O)c1sc(=S)n(CCOC)c1N 49.3%
Cc1cccc(NC(=O)NC(=S)NC(=O)c2ccccc2)c1 41.9%
COc1ccc(N/N=C2/CCCCC2=O)cc1 44.5%
NC(=S)c1ccc(C(N)=S)o1 37.7%
COc1ccc(Nc2ccc([N+](=O)[O-])cn2)cn1 48.7%
COC(=O)N/N=C/c1c[n+]([O-])c2ccccc2[n+]1[O-] 41.1%
CN(C(=O)CCN1C(=O)/C(=C/c2ccccc2F)SC1=S)C1CCS(=O)(=O)C1 (stereo not drawn) 47.2%
CCOC(=O)c1sc(=S)n(-c2cccc(OC)c2)c1N 40.5%
CC(=O)N(c1ccc2oc(=O)sc2c1)S(=O)(=O)c1ccc(C)cc1 41.1%
COCCNC(=O)Nc1ccc2nc(-c3ccco3)c(-c3ccco3)nc2c1 72.8%

inhibition, inactive:
CC1(C(=O)NS(=O)(=O)Cc2cccc(Cl)c2)CCN1C(=O)Cc1ccccc1 (stereo not drawn) -3.36%
CC(=O)Nc1ccc(N2C(=O)CC(Sc3nccc(C)n3)C2=O)cc1 (stereo not drawn) 20.5%
CCC(=O)NNc1cc(=O)c2c(=O)n(C)c(=O)n(C)c2[nH]1 -6.2%
CC1=C(C(=O)Nc2ccc(Cl)cc2)C(c2ccco2)NC(=O)N1 (stereo not drawn) -4.08%
COC(=O)C1=CN(c2ccc(F)c(F)c2)C=C(C(=O)OC)C1c1ccc([N+](=O)[O-])cc1 9.34%
Cc1nc(N2CCCC2C(=O)O)c2oc3ccccc3c2n1 (stereo not drawn) 2.41%
O=C(N/N=C\c1cc(Br)c(Br)o1)C1COc2ccccc2O1 (stereo not drawn) -16.5%
CCN(CC(=O)Nc1ccc(NC(C)=O)cc1)C(=O)CSC(=S)N1CCCC1 5.05%
Cc1cc(-c2csc(N)n2)c(C)n1-c1ccccc1 -12.2%
COc1ccc(C(C#N)Nc2ccc(C)cc2)cc1 (stereo not drawn) -0.36%
CCCSc1nc2c(c(=O)n(C)c(=O)n2C)n1Cc1ccc(C)cc1 -1.85%
CCCCOc1ccc(C(=O)NCC(=O)OCC(=O)N2CCN(S(=O)(=O)c3ccc(C)cc3C)CC2)cc1 -5.79%
O=C1c2ccccc2C2=Nc3ccccc3SC(c3ccccc3F)C12 (stereo not drawn) -2.44%
CCC(=O)N1CCC(C)(C(=O)Nc2cc(OC)c(OC)c(OC)c2)C1 (stereo not drawn) 4.71%
COc1ccc(C(C)(C)C)cc1NC(=O)CN(C)C1=NS(=O)(=O)c2ccccc21 -40.4%
CC(NC(=O)Nc1ccccc1)C(c1cccs1)N1CCN(c2ccccc2)CC1 (stereo not drawn) -4.15%
COc1cccc(-n2c(=S)sc3c(=O)n(-c4ccccc4C)c(SCC(=O)O)nc32)c1 -10.4%
Cc1cccc(-n2c(N)c(C(=O)N3CCN(C)CC3)sc2=S)c1 3.33%
COc1ccc(OC)c(C2N(c3ccccn3)C(=O)C3CCCN32)c1 (stereo not drawn) -4.22%
CCCCn1c(SCC(=O)NCCc2ccc(OC)c(OC)c2)nc2c1c(=O)n(C)c(=O)n2C 4.31%
CC12CCC(C(=O)N3CCN(c4ncccn4)CC3)(c3nc4ccccc4nc31)C2(C)C (stereo not drawn) 14.9%
O=C1CSC2=NCN(c3ccccc3)CN12 -6.21%
COc1ccc(C(c2nnnn2C2CCCC2)N2CCN(C/C=C/c3ccccc3)CC2)cc1 (stereo not drawn) 9.42%
CCOC(=O)N1CCN(C(=O)C2CCN(c3ncnc4c3sc3cccc(F)c34)CC2)CC1 -13.7%
COc1ccc(-c2nc(CS(=O)CC(=O)NCc3ccccc3)c(C)o2)cc1OC (stereo not drawn) 19.8%
Nc1nc(C23CC4CC(CC(C4)C2)C3)cs1 -0.54%
Cc1ccc(C)c(S(=O)(=O)N2CCCOC2CNC(=O)C(=O)NC2CCCCC2)c1 (stereo not drawn) -1.96%
Cc1ccccc1NC(=O)CSC1=NCCN1 16%
C=C1c2cccc(OC)c2O[C@H](C(=O)OCC)[C@@H]1CCCCCC -73.6%
CCOC(=O)c1c(NC(=O)C2CCN(S(=O)(=O)c3ccc(Cl)cc3)CC2)sc2c1CCCC2 1.94%
CCc1noc(C)c1C(=O)N1CCCC(N2CCN(c3ccc(F)cc3)CC2)C1 (stereo not drawn) -6.88%
Cn1nnc(NC(=S)NC(=O)c2ccccc2)n1 26.2%
CCCCC(=O)NC(c1ccc(OC)c(OC)c1)c1ccc2cccnc2c1O (stereo not drawn) 5.41%
O=C1CCC(=O)N(c2ccccc2)N1 3.9%
CC1(C)C2CC=C(/C=N/NC(=O)c3ccc(Cl)cc3)C1C2 (stereo not drawn) 10.7%
CN(C)S(=O)(=O)c1cccc(NC(=O)COC(=O)C2(c3ccccc3F)CCCC2)c1 4.77%
COc1cccc(Nc2ncccc2C(=O)O)c1 8.54%
Cc1cccc(OCCNC(=S)NC(=O)c2cccnc2)c1 22%
Cc1ccc(N/N=C2\COC(C)(C)CC2=O)cc1 -0.27%
COc1ccc2c(c1)C(NS(=O)(=O)OCC(Cl)(Cl)Cl)CCC2 (stereo not drawn) -0.88%
C=CCNC(=S)NNC(=O)c1ccc(Br)o1 -45.2%
CC(=O)Nc1ccc(S(=O)(=O)Oc2ccc(Br)cc2C(=S)N2CCOCC2)cc1 5.89%
CC(C)(C)[C@H]1C=C(C(=O)NCc2ccccc2)O[C@@H](OCc2ccc(CO)cc2)C1 -0.14%
CCOc1cc(C(=S)N2CCOCC2)ccc1O 20.9%
O=C(c1ccc(F)cc1)N1CCC(n2nnc3ccccc32)CC1 -6.3%
CC1(C(=O)Nc2cccc3cccnc23)CCN1C(=O)CCC1CCCC1 (stereo not drawn) -9.79%
COc1cc2c(cc1NC(=O)COC(=O)/C=C/c1ccccc1)oc1ccccc12 11%
CCCCNC(=O)C1(c2ccc(OC)cc2)CCOCC1 -4.07%
CCOc1cc(C(=S)N2CCOCC2)ccc1OS(=O)(=O)c1ccc(Br)cc1 8.34%
Cc1n[nH]c(=O)c2c(NC(=O)CSc3ccccc3F)oc(C)c12 25.1%
CCOC(=O)Cc1cc(=O)[nH]c(/N=C(\N)Nc2ccc(OC)cc2)n1 3.52%
